Among the data in PubChem BioAssay AID743279 (National Center for Advancing Translational Sciences (NCATS), 2014) are activity change values, retold here.

Screen size: about 360,000 compounds; about 17,000 (4.7%) were called active. Inconclusive results (about 5%) are left out. Shown is part of a subset that was picked to be rich in actives. A number with no mark means an inactive call. Cut-off read from the data, not from the text of the source: active = activity change below about -50%; inconclusive = mostly about -30% to -49%; inactive = weaker than that.
% is set by controls: 0 for no effect and ±100 for the full control effect.

The test is described as follows: qHTS for Inhibitors of Inflammasome Signaling: IL-1-beta AlphaLISA Primary Screen. The settings on record: THP-1 LPS/ATP IL-1B secretion, 16 h; at 57.5 µM, stronger effect = lower value. The procedure, abridged: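 THP-1 cells pretreated 1 hr with compounds (up to 57.5 uM final), then stimulated with LPS (250 ng/mL final) plus ATP (1.25 mM final); secreted IL-1B measured by AlphaLISA after 16 hr, decreased signal indicating inhibition.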
Regarding `COc1cc(C(=O)N2CCN(S(=O)(=O)c3ccc(C(C)C)cc3)CC2)ccc1OCC(=O)N1CCOCC1`, the activity change was -21.1%.

As to `COc1ccc(-n2ncc3c(SCC(=O)NNC(C)=O)ncnc32)cc1`, the activity change is -3.94%.

Regarding `COC(=O)c1ccc(Oc2nc(Nc3ccc(F)cc3)nc(N3CCCC3)n2)cc1`, the activity change is -60.2% (active).

Take `CC(NC(=O)c1ccc(N2CCNCC2)c([N+](=O)[O-])c1)C12CC3CC(CC(C3)C1)C2` (stereo unspecified): the activity change was -72.6% (active).

Consider `CCN(CC(=O)NCCCN1CCOCC1)S(=O)(=O)c1cc(Cl)ccc1Cl`, for which the activity change is -11.7%.

`CCN(CC)S(=O)(=O)c1ccc(N2CCOCC2)c(NC(=O)C(C)Oc2ccc(F)cc2)c1` (stereo unspecified): the activity change is -2.11%.

`CCCCNC(=O)OC1CC2CC1[C@H]1CCCCN1C2=O` (stereo partly specified): the activity change was 12.3%.

Turning to `COc1cccc(C(O)c2nc(-c3ccc(C)c(C)c3)cs2)c1` (stereo unspecified), the activity change was 27%.

As for `Cc1ccc(S(=O)(=O)CC(=O)NC(C)c2ccccc2)cc1` (stereo unspecified), the activity change is 0.147%.

Consider `O=[N+]([O-])c1ccc(CN2CC(N3CCC(c4ccccc4)CC3)CS2(=O)=O)cc1` (stereo unspecified), for which the activity change is -10.2%.

Consider `CCc1cc2c(NC3CCCC3)ncnc2s1`, for which the activity change is -11.8%.

Consider `COc1cc(/C=N/N2CCN(c3ccccc3)CC2)ccc1OC(C)=O`, for which the activity change was -4.61%.

Consider `CCN(CC)CCN(C)C(c1ccnc2ccccc12)c1nnnn1-c1ccc2c(c1)OCCO2` (stereo unspecified), for which the activity change was -3.67%.

Take `O=C(c1ccccc1)N1CCC(CC2CC(c3ccc(Cl)cc3)=NO2)(C(=O)NCC2CCCCC2)CC1` (stereo unspecified): the activity change is -55.1% (active).

For the molecule `CN1CCOC1c1ccc(C2OCCN2C)cc1` (stereo unspecified), the activity change is 5.1%.

Consider `CC(=O)N/C(=C\c1ccc(F)cc1)C(=O)NC(Cc1ccccc1)C(=O)O` (stereo unspecified), for which the activity change was 41.6%.

In the case of `CN(CC(=O)NC1CCCCC1)S(=O)(=O)c1ccc(Br)s1`, the activity change was 2.52%.

In the case of `COc1ccc(S(=O)(=O)/N=C2\C=C(NS(=O)(=O)c3ccccc3)C(=O)c3ccccc32)cc1`, the activity change is 36%.

On to `CCc1nc2c(OCc3ccccc3)cccn2c1N(C)C(=O)c1ccco1`, for which the activity change was -17.3%.

Consider `CCCCCC(=O)N1C[C@H](O)[C@@H](n2cc(COC(=O)c3ccccc3)nn2)C[C@@H]1c1ccc(C)cc1`, for which the activity change was -14.9%.

`Clc1cccc(-c2nc3nc4ccccc4nc3n2Cc2ccco2)c1`: the activity change is -17.2%.

As to `Cc1cc(-c2n[nH]c(=S)n2/N=C/C(Br)=C/c2ccccc2)n[nH]1`, the activity change was -103% (active).

Take `CC(=O)N[C@H]1[C@H]([C@H](O)[C@H](O)CO)OC(C(=O)O)=C[C@@H]1O`: the activity change is 1.96%.

Take `Cc1cccc(-c2ncc(CN3CCC(CO)(CCCc4ccccc4)CC3)cn2)c1`: the activity change was -19.1%.

For the molecule `COCCCn1cc(CN2CC(N(C)C)CS2(=O)=O)nn1` (stereo unspecified), the activity change is 21.9%.

As for `C=CCOc1c(Br)cc(/C=N\n2nnnc2N)cc1OC`, the activity change was 0%.
